Legend:
Assay in all cases: PBM binding z-score (relative to random genomic background probes); higher = stronger binding; sequences stand for … in GC…GCGATTGACAGCGTAGAATGAAGG
[1] = test system: FXR:RXRa (NR concentration 270 nM, RXRa partner concentration 90 nM)
In short: (§1)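 Probes were double-stranded and carried 34-nt variable regions with direct-repeat seeds, single-nucleotide variants, half-site ablations and random human genomic background sequences, printed on custom Agilent 4×180K protein-binding microarrays. Arrays were incubated 1 h with ligand-free nuclear receptor dimers in PBS pH 7.4, 2% milk, 0.02% Triton X-100, 1 mM DTT, 0.2 mg/mL BSA and 0.4 mg/ml salmon testes DNA. Antibodies against each partner (one per run) detected binding, and scanned fluorescence was regression-normalized. Binding z-scores use the random background probes as reference.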

[2] = test system: LXRa:RXRa (NR concentration 270 nM, RXRa partner concentration 90 nM)
In short: as §1

[3] = test system: LXRa homodimer (NR concentration 270 nM)
In short: as §1

[4] = test system: LXRb:RXRa (NR concentration 270 nM, RXRa partner concentration 90 nM)
In short: as §1

[5] = test system: LXRb homodimer (NR concentration 270 nM)
In short: as §1

[6] = test system: PPARa:RXRa (NR concentration 270 nM, RXRa partner concentration 90 nM)
In short: as §1

[7] = test system: PPARg:RXRa (NR concentration 180 nM, RXRa partner concentration 90 nM)
In short: as §1

[8] = test system: PPARg:RXRa 270nM:90nM, anti-RXR (NR concentration 270 nM, RXRa partner concentration 90 nM)
In short: as §1

[9] = test system: PPARg:RXRa 30nM:10nM, anti-RXR (NR concentration 30 nM, RXRa partner concentration 10 nM)
In short: as §1

[10] = test system: PPARg:RXRa 90nM:30nM, anti-RXR (NR concentration 90 nM, RXRa partner concentration 30 nM)
In short: as §1

[11] = test system: PPARg:RXRa DBDmut IVT, anti-RXR (DBD mutation: RXRa K156A/R161A, NR concentration 270 nM, RXRa partner concentration 90 nM)
In short: as §1

[12] = test system: PPARg:RXRa IVT, anti-PPARg (NR concentration 270 nM, RXRa partner concentration 90 nM)
In short: as §1

[13] = test system: PPARg DBDmut:RXRa IVT, anti-PPARg (DBD mutation: PPARg1 K132A/R137A, NR concentration 270 nM, RXRa partner concentration 90 nM)
In short: as §1

[14] = test system: PPARg DBDmut IVT, anti-PPARg (DBD mutation: PPARg1 K132A/R137A, NR concentration 270 nM)
In short: as §1

[15] = test system: PPARg homodimer (NR concentration 180 nM)
In short: as §1

[16] = test system: PXR:RXRa (NR concentration 270 nM, RXRa partner concentration 90 nM)
In short: as §1

[17] = test system: PXR homodimer (NR concentration 270 nM)
In short: as §1

[18] = test system: RARa:RXR (NR concentration 270 nM, RXRa partner concentration 90 nM)
In short: as §1

[19] = test system: RARa homodimer (NR concentration 270 nM)
In short: as §1

[20] = test system: RARb:RXRa (NR concentration 270 nM, RXRa partner concentration 90 nM)
In short: as §1

| Sequence | PBM binding z-score [1] | PBM binding z-score [2] | PBM binding z-score [3] | PBM binding z-score [4] | PBM binding z-score [5] | PBM binding z-score [6] | PBM binding z-score [7] | PBM binding z-score [8] | PBM binding z-score [9] | PBM binding z-score [10] | PBM binding z-score [11] | PBM binding z-score [12] | PBM binding z-score [13] | PBM binding z-score [14] | PBM binding z-score [15] | PBM binding z-score [16] | PBM binding z-score [17] | PBM binding z-score [18] | PBM binding z-score [19] | PBM binding z-score [20] |
| --- | --- | --- | --- | --- | --- | --- | --- | --- | --- | --- | --- | --- | --- | --- | --- | --- | --- | --- | --- | --- |
| ATATGTAGATTACATCCGGGTCATTCAGGCTATG | 1.18 | 1.51 | 0.625 | 1.99 | 0.664 | 2.51 | 1.42 | 1.25 | 0.659 | 1 | 1.44 | 2.32 | 1.43 | 1.61 | 1.18 | 2.53 | 1.22 | 2.88 | 0.587 | 1.38 |
| TAGCCTATGTCATGCGGGCCAGTATAGTGTCGGC | -0.542 | -0.522 | -0.975 | -0.937 | -0.855 | -0.683 | 0.11 | -0.476 | -0.612 | -0.433 | -0.318 | 0.0427 | -0.339 | -0.807 | -1.01 | -0.639 | -1.13 | -0.718 | -1.4 | 0.113 |
| CCTTACGGGTCACGAGTTTATAGCACGACGAGCG | 6.13 | 3.82 | 0.393 | 3.41 | 0.252 | 5.25 | 5.99 | 5.87 | 2.81 | 4.64 | 4.46 | 5.06 | 0.736 | 0.94 | 2.53 | 4.8 | 2 | 4.85 | 0.68 | 4.27 |
| TCTAGCAGGACAGAGGGTCACTCAAGAGGTACGG | 0.869 | 1.11 | -0.354 | 1.18 | -0.839 | 2.19 | 1.45 | 2.25 | 2.15 | 2.31 | 0.809 | 0.465 | -0.0481 | -0.462 | 0.414 | 1.48 | -0.392 | 2.3 | -0.209 | 2.06 |
| ACTATTAATTGAGACGAGGGCAACCGATAGGTTG | 0.638 | 0.579 | 0.685 | 0.313 | 0.479 | 0.542 | 0.7 | 0.479 | 0.271 | 0.408 | 0.0464 | 0.914 | 1.03 | 1.13 | 2.25 | 0.755 | 1.25 | 0.914 | 1.68 | 1.01 |
| CGTCCCAGGTCAGAGAGGTCAGTGAATGCCGAGT | 4.31 | 4.12 | 2.6 | 3.58 | 0.209 | 3.75 | 2.21 | 2.76 | 0.0256 | 1.76 | 1.78 | 2.54 | -0.171 | -0.892 | 3.01 | 5.38 | 10.2 | 4.83 | 0.426 | 4.48 |
| TCTAGTTGGTCACGCAGGTCACACACGACGGGTA | 1.94 | 1.98 | 1.08 | 2.09 | 0.279 | 2.87 | 2.09 | 2.99 | 3.37 | 2.92 | 2.32 | 3.48 | 0.238 | 1.23 | 1.91 | 2.72 | 0.544 | 3.15 | 1.14 | 3.05 |
| CCGACTGGGGCAAGGTTACCACAACGCACAGCCA | 0.0767 | 0.351 | -0.32 | 0.671 | -1.11 | 1.98 | 2.91 | 3.54 | 1.2 | 2.55 | 3.33 | 3.56 | 0.0122 | -0.719 | -0.214 | 0.24 | -0.209 | 0.76 | 0.366 | 1.61 |
| CCTAGCAGTCCAATCTGGGTCACTCAAGGCTTGA | 0.349 | 0.868 | -0.0916 | 0.921 | -0.342 | 2.91 | 1.73 | 2.01 | -0.0165 | 1.64 | 3.55 | 4.58 | -0.524 | -0.84 | 0.738 | 1.04 | -0.0331 | 1.58 | -0.751 | 1.17 |
| GGAACGAAGGCATTCGAGTTGATAGCATGGCGAT | -0.551 | -0.66 | -0.692 | -1.09 | -1.23 | -1.8 | 0.416 | -0.825 | -0.794 | -0.901 | -0.318 | -0.69 | -0.596 | -0.862 | -1.41 | -0.315 | -0.602 | -0.623 | -0.628 | -0.659 |
| GGAACGAGGGCAAGTTGTTAGCAGAGTTTGATGG | 0.972 | 0.498 | -0.221 | 0.541 | -0.646 | 1.84 | 0.863 | 1.04 | -0.161 | 0.479 | 3.77 | 2.94 | -0.421 | -0.269 | 0.194 | 0.979 | 0.561 | 0.459 | -0.28 | 2.78 |
| CCTAGAAGGCCAGGGTCACTCAAGCATTTCGCTT | 2.51 | 1.79 | -0.266 | 2.02 | -0.312 | 3.12 | 0.628 | 1.35 | -0.294 | 0.786 | 0.376 | 0.709 | -1.14 | -1.39 | 1.89 | 2.81 | 0.284 | 3.21 | 1.23 | 3.06 |
| TCGAGTAGGTTACCAATGGGGCAATCAGCTTTCT | -0.178 | 1.28 | -0.627 | 0.776 | -1.22 | 1.27 | 0.44 | 1.02 | 1 | 1.13 | 3.39 | 2.82 | 0.0614 | 0.102 | -0.476 | 0.111 | -0.71 | 0.261 | -0.846 | 0.959 |
| CAAACTAGGACAAAGGTCAAAGTCGAGCCAACCA | 6.31 | 6.08 | 4.5 | 5.58 | 2.61 | 7 | 12.1 | 10.6 | 10.9 | 11.9 | 6.48 | 7.54 | 2.91 | 1.8 | 4.89 | 5.62 | 2.1 | 6.43 | 3.25 | 4.8 |

From the supplement of paper PMC6555819
